# Data reported in PubChem BioAssay.
# Values without a mark were called inactive. The rule behind the calls is not given here.
# Biological target: Pantothenate synthetase (Mycobacterium tuberculosis (strain ATCC 25618 / H37Rv)) (UniProt P9WIL5)
# Assay: Recombinant Mtb pantothenate synthetase (PanC) inhibitors, coupled enzyme, confirmatory (AID 375);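 note: 0% = full reaction with vehicle and 100% = no enzyme background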
# Conditions: coupled enzyme assay; at 10 µM, hits give high values
# Chain of Pantothenate synthetase (Mycobacterium tuberculosis (strain ATCC 25618 / H37Rv)) (P9WIL5 whole entry, looked up): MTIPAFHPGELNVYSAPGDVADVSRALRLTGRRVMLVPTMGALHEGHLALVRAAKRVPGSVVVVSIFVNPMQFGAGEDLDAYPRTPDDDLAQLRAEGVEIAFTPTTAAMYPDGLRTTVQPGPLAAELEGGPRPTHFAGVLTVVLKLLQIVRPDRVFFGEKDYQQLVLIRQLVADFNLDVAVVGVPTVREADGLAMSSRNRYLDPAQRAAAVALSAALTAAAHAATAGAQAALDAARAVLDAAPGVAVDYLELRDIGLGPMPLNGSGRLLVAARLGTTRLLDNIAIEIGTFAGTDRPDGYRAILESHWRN
row,SMILES,inhibition [%]
1,CCCCc1nc(NCCN2CCOCC2)c(C#N)c2c1COC(C)(C)C2,0
2,CN(CC(=O)Nc1cccnc1)S(=O)(=O)c1cc(Cl)ccc1Cl,0
3,CC(C)CN(CC(C)C)c1nc(N)c(C#N)c(CC#N)c1C#N,0
4,NC(=O)c1c(NC(=O)CN2CCCC2)sc2c1CCCC2,4
5,COC(=O)Cn1c2c(c3cc(C)ccc31)CCCC2,1
